# Out of some 310,000 compounds screened, about 3,400 (1.1%) were called active. Only a selection was taken, and actives are over-represented in it overall. Values without a mark were called inactive.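 Rule for the calls: active = fluorescence ratio B-score at most minus 3 library SDs, with starting brightness B-score within 2 library SDs (cut at about -5.5 in these data); inactive = the rest, inconclusive results apart.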
# Target: Potassium voltage-gated channel subfamily KQT member 2 (Rattus norvegicus) (UniProt O88943)
# Assay: rat KCNQ2 potassium channel inhibitors, primary screen, cell-based, CHO-K1, FluxOR thallium flux, B-score (AID 2156)
# Details: 20 min, at 10 µM; active compounds read low
# Chain of Potassium voltage-gated channel subfamily KQT member 2 (Rattus norvegicus) (O88943 whole entry, looked up): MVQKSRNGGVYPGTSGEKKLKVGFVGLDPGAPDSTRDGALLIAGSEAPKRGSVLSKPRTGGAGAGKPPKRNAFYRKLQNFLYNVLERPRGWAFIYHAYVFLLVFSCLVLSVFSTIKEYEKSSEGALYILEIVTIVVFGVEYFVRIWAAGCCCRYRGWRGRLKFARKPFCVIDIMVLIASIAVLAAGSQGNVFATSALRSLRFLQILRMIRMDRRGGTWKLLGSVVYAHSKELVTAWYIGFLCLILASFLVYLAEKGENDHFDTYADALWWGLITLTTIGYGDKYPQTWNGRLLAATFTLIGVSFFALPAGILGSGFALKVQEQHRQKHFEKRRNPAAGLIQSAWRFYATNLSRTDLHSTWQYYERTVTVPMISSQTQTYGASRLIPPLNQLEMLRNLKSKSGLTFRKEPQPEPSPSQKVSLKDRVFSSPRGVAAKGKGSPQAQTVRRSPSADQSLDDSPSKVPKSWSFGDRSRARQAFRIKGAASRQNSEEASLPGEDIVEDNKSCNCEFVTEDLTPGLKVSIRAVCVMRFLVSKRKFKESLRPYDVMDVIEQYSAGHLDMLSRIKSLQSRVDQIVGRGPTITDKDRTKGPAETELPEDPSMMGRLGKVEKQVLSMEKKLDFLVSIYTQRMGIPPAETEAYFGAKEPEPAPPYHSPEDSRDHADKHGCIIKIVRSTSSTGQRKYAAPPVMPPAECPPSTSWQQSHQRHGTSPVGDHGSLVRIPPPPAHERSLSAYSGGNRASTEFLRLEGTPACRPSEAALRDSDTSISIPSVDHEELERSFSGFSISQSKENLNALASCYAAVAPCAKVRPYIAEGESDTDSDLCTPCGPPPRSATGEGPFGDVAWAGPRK
row,Structure (SMILES),B-score
1,C=CCn1c(SCC(=O)/C(C#N)=C(\C)N)nc2sc(C)c(C)c2c1=O,-7.77 (active)
2,Cc1ccc(N2C(=O)C3CC3C2=O)cc1 (configuration not stated),inactive
3,O=C(NC1CCCC1)C(c1ccco1)N(C(=O)c1csnn1)c1ccccc1 (configuration not stated),inactive
4,Cc1nc(-c2ccc(F)cc2)c(CC(=O)Nc2cccc(S(=O)(=O)N3CCOCC3)c2)s1,-0.75
5,COc1ccc(CN(C)C(C)C(=O)NC2CCCc3ccccc32)cc1 (configuration not stated),-6.8 (active)
6,O=C(NN1CCOCC1)c1cccc(F)c1,inactive
7,CCOC(=O)c1c(NC(=O)C(C)Sc2c[nH]c3ccccc23)sc2c1CCC2 (configuration not stated),-4.14
8,CCOC(=O)c1c(NC(=O)CCC(=O)NCc2ccco2)sc2c1CCCC2,inactive
9,CCOC(=O)c1c(C)[nH]c(C(=O)OCC(=O)c2ccc(OC)cc2OC)c1C,-0.07
10,COc1cccc(-c2nc(S(=O)(=O)c3ccccc3)c(N3CCOCC3)o2)c1,inactive
11,COc1cc(C(=O)Nc2oc(-c3ccccc3)c(-c3ccccc3)c2C#N)cc(OC)c1OC,-6.31 (active)
12,O=C(NCCCN1CCCC1=O)c1cccc(S(=O)(=O)NCc2ccccc2)c1,-0.85
13,Cc1c(C(=O)NCCCc2ccccc2)cccc1[N+](=O)[O-],-1.07
14,CC(C)C(NC(=O)OCc1ccccc1)C(=O)OCC(=O)N1C(C)CCCC1C (configuration not stated),-8.16 (active)
15,COc1ccc(S(=O)(=O)N2CCCCC2)cc1NC(=O)C1CC(=O)N(c2ccc3c(c2)OCCO3)C1 (configuration not stated),-0.27
16,Nc1ccccc1SCc1cc([N+](=O)[O-])cc2c1OCOC2,-0.29
17,Cc1ccc(C2=N/C(=C\c3ccc(OS(=O)(=O)c4ccc(C)cc4)cc3)C(=O)O2)cc1,-7.24 (active)
18,CN1CCN(C(=O)C2=C[C@H](c3ccc4c(c3)OCO4)C[C@H](OCc3ccc(CO)cc3)O2)CC1,-0.01
19,Cn1c2ccccc2c2c(C(=O)N3CCN(c4ccc(F)cc4)CC3)cn(C3CCCC3)c(=O)c21,-5.96 (active)
20,Cn1c(=O)c2c(nc(SCC(=O)Nc3ccccc3N3CCCCC3)n2C)n(C)c1=O,-0.67
21,Cc1ccccc1OCC(=O)NCC(=O)OCC(=O)c1ccc2ccccc2c1,-5.95 (active)
22,CCOC(=O)c1c(NC(=O)CSc2cn(CC)c3ccccc23)sc2c1CCC2,-7.2 (active)
23,O=C(Nc1nc(-c2ccco2)c(-c2ccco2)s1)c1ccco1,-3.35

row,Structure (SMILES),B-score
1,COc1cccc(COc2ccc(N(C)S(=O)(=O)c3ccccc3)cc2)c1,-8.25 (active)
2,COc1ccc(C(CNC(=O)c2cccc(S(=O)(=O)Nc3ccccc3Cl)c2)N2CCOCC2)cc1 (configuration not stated),inactive
3,Cc1ccnc(NC(=O)CCC(=O)N(CC(=O)NCc2ccccc2)Cc2ccco2)c1,-0.05
4,CC(Oc1ccc(F)cc1)C(=O)N1CCN(c2ncccn2)CC1 (configuration not stated),inactive
5,Cc1c(NC(=O)C(C)OC(=O)c2c3c(nc4ccccc24)CCC(C)C3)c(=O)n(-c2ccccc2)n1C (configuration not stated),inactive
6,CCOC(=O)C1CCN(C(=O)COC(=O)C2CCN(S(=O)(=O)c3ccc4c(c3)OCCO4)CC2)CC1,inactive
7,COc1cccc(N2CC(NS(=O)(=O)c3cccs3)CC2=O)c1 (configuration not stated),inactive
8,CC(C)CN(C(=O)COC(=O)c1ccc2ccccc2c1)c1c(N)n(Cc2ccccc2)c(=O)[nH]c1=O,inactive
9,Cc1ccc(S(=O)(=O)NCCC(=O)OCC(=O)N(C)c2ccccc2)cc1,inactive
10,C=CCNC(=O)CSc1nc2scc(-c3ccco3)c2c(=O)n1CC=C,-1
11,FC(F)(F)c1cccc(-c2cc3ccccc3nc2N2CCCC2)c1,-6.95 (active)
12,COc1ccc(C(=O)c2c3ccc([N+](=O)[O-])cc3[n+]([O-])n2CCCN)cc1,-0.22
13,O=C(NCC(c1ccco1)N1CCc2ccccc2C1)c1ccccc1Cl (configuration not stated),-1.22
14,CC12CCC(=O)N1C(C(=O)Nc1ccc(F)c(F)c1F)CS2 (configuration not stated),inactive
15,CNS(=O)(=O)c1cccc(C(=O)NCC2CCCCC2)c1,inactive
16,CC1(C)O[C@@H]2CC3C4C[C@H](F)C5=CC(=O)C=CC5(C)C4C(O)CC3(C)[C@]2(C(=O)CO)O1 (some centres not stated),inactive
17,Cc1ccc(NC(=O)CN(C)C(=O)Cn2nnc(-c3ccccc3)n2)cc1,inactive
18,Nc1c(C(=O)Nc2ccc3c(c2)OCCO3)nnn1Cc1ccccc1,-0.47
19,COc1ccc(Cc2nnc(SCC(=O)N(c3ccccc3)C(C)C)n(N)c2=O)cc1,-2.15
20,COc1ccccc1NC(=O)c1cc(Cl)nc2ccccc12,-4.22
21,Cc1ccc(NC(=O)C2CC(=O)N(c3ccc4c(c3)OCCO4)C2)cc1S(=O)(=O)N1CCCCCC1 (configuration not stated),-1.45
22,CC[C@@]12C(=O)N(c3ccccc3)C(=O)N1[C@H](c1ccc(Br)cc1)[C@@H]1C(=O)N(C(C)(C)C)C(=O)[C@@H]12,inactive
23,O=C(c1cc2ccccc2o1)N1CCN(c2cccc(C(F)(F)F)c2)CC1,-0.25

row,Structure (SMILES),B-score
1,CCOC(=O)CSc1nnc(-c2ccco2)n1C,inactive
2,COc1ccccc1NC(=O)C(C)OC(=O)c1ccc(-n2cnnn2)cc1 (configuration not stated),inactive
3,CC1CN(c2nc(Nc3ccccc3)nc(N)c2[N+](=O)[O-])CC(C)O1 (configuration not stated),-0.73
4,CCOc1cc(/C=N/NC(=O)c2cccc(S(=O)(=O)N3CCOCC3)c2)ccc1OCC(=O)N(C)C,-0.36
5,c1cnc(N2CCN(c3ccc4ccccc4n3)CC2)nc1,-0.22
6,Cc1csc(=O)n1CC(=O)OCC(=O)N(CC(C)C)c1c(N)n(Cc2ccccc2)c(=O)[nH]c1=O,inactive
7,CN(CC(=O)Nc1cccc(F)c1)C(=O)C1=COCCO1,-0.61
8,Cc1cccc(-c2nc(Nc3ccc(O)cc3)c3ccccc3n2)c1,-3.05
9,Cc1ccc(-c2nn(-c3ccccc3)cc2CN(Cc2ccccc2)C(=O)CCC(=O)O)o1,inactive
10,CCOc1ccc(CN(Cc2ccco2)C(c2cccs2)c2nnnn2C(C)(C)C)cc1 (configuration not stated),-6.35 (active)
11,Cc1ccccc1NC(=O)C(C)OC(=O)CCC(=O)N(CC(C)C)c1c(N)n(CC(C)C)c(=O)[nH]c1=O (configuration not stated),inactive
12,CC(C)(C)n1nnnc1C(c1ccc(Cl)cc1)N1CCSCC1 (configuration not stated),inactive
13,Fc1cccc(Cl)c1CSc1ccc(-c2ccco2)nn1,-0.68
14,O=C(COc1coc(CN2CCN(c3ccccc3)CC2)cc1=O)N1CCc2ccccc21,inactive
15,CCOc1ccc(C(CC(=O)O)NC(=O)COc2ccccc2)cc1 (configuration not stated),-5.97 (active)
16,CCN(CC)CCOc1ccc2c(c1)C(=NNC(=O)c1ccccn1)c1cc(OCCN(CC)CC)ccc1-2,-7.1 (active)
17,CCOC(=O)C(Cc1ccc(N)cc1)N1C(=O)c2ccccc2C1=O (configuration not stated),inactive
18,CCOC(=O)CN(C)Cc1c[nH]c2ccccc12,inactive
19,CCCn1c(SCC(=O)Nc2cccc(C(=O)OCC)c2)nnc1-c1ccoc1C,-0.31
20,CCOc1cc(N2CCOCC2)c(OCC)cc1NC(=O)c1ccc(C)s1,-6.48 (active)
21,CN(C)CCCN1C(=O)CSC1c1ccc([N+](=O)[O-])cc1 (configuration not stated),-0.19
22,O=[N+]([O-])c1ncc(Br)cc1Nc1ccccc1,-2.54
23,CN1/C(=C\C(=O)c2oc3ccccc3c2N)C(C)(C)c2ccccc21,-0.16

row,Structure (SMILES),B-score
1,COc1ccccc1CNC(=O)COn1nnc2ccc(S(=O)(=O)N3CCOCC3)cc21,inactive
2,O=C(NC1CCCCC1)c1ccc(-c2ccc(Cl)cc2)o1,-3.97
3,O=C(CN1CCN(C2CCCCC2)CC1)Nc1ccccc1N1CCCCC1,inactive
4,O=C(Cc1cccc2ccccc12)NCCC1=CCCCC1,-0.18
5,O=C(NCC(=O)N1CCCC(C(F)(F)F)C1)c1ccccc1F (configuration not stated),inactive
6,COc1cc(C(O)c2nc3ccccc3n2C)cc(OC)c1OC (configuration not stated),-0.53
7,CN(Cc1c(F)cccc1Cl)C(=O)CNC(=O)c1ccc2c(c1)OCO2,-1.89
8,CC1CCN(C(=O)c2ccc3c(c2)NC(=O)CN3)CC1,-0.25
9,O=C(c1cc(-c2ccc(Cl)s2)nc2ccccc12)N1CCOCC1,-6 (active)
10,O=C(COC(=O)Cc1ccccc1F)NNC(=O)c1ccc(Cl)cc1,inactive
11,O=C(c1cccc(C(=O)N2CCN(c3ccc(F)cc3)CC2)c1)N1CCN(c2ccc(F)cc2)CC1,-6 (active)
12,O=C(CCC1CCCCC1)Nc1cc(C(F)(F)F)ccc1N1CCOCC1,-0.87
13,O=C(COC(=O)Cc1c[nH]c2ccccc12)NCCc1ccccc1,-0.71
14,CCCCCCOc1ccc(OC(=O)c2cccnc2)cc1,inactive
15,CCc1ccc(CN2C(=O)c3ccccc3C2C(=O)NCC2CCCO2)cc1 (configuration not stated),inactive
16,Cc1ccc(CNS(=O)(=O)CCNC(=O)c2ccccc2)cc1,inactive
17,CC(=O)Nc1cccc(OCC(=O)/C=C2\N(C)c3ccccc3C2(C)C)c1,-6.18 (active)
18,Cc1ccc(S(=O)(=O)N(C)C)cc1NC(=O)C1Cc2ccccc2CN1C(=O)c1ccco1 (configuration not stated),-0.13
19,Cc1cccc(NC(=O)C2CCCN2S(=O)(=O)c2ccc(F)cc2)c1C (configuration not stated),-3.21
20,O=C1OC(c2ccc(Cl)cc2)=N/C1=C\c1cccnc1,-0.06
21,CC1CCN(c2ccc(-c3ccc(NC(=O)c4ccco4)cc3)nn2)CC1,inactive
22,CCCC(=O)Nc1ccc(Cl)c(NC(=O)c2ccc(Br)o2)c1,inactive
23,CCS(=O)(=O)c1cc([N+](=O)[O-])c(Sc2ccccc2N)s1,inactive

# Source: PubChem BioAssay AID2156 (Johns Hopkins Ion Channel Center, 2009)
